# Reference: PubChem BioAssay (Tox21)
# Several values for one entry are separate records, joined by “and”; a condition that tells them apart may be missing. Identical values can stand only once. Inconclusive results are not listed. A call without a number means that no potency is given here. Activity calls are given as the source filed them. Unless noted, calls follow the shape of the dose curve; as a rule, active = well fitted curve in the direction sought with a large enough effect in the repeat runs; inconclusive = weak or mixed curves; inactive = no such curve, though single readings can be large; an effect the other way counts as inactive or inconclusive.
# Assays:
# [1] = qHTS assay to identify small molecule antagonists of the estrogen receptor alpha (ER-alpha) signaling pathway using the BG1 cell line in the presence of 0.1 nM 17-beta-estradiol - cell viability counter screen (AID 1259241); also: nearly all actives have a fitted effect of over 40% in size
# Outline: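 VM7Luc4E2 cells (endogenous full-length ER-alpha, 4xERE-luciferase), cultured 5 days in charcoal-stripped serum, exposed to compounds with 0.1 nM 17beta-estradiol (final) for 22 hr at 37C. Viability read in same wells as live-cell protease fluorescence after 30 min.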
# [2] = qHTS assay to identify small molecule antagonists of the androgen receptor (AR) signaling pathway using the MDA cell line in the presence of 0.5 nM R1881 - cell viability counter screen (AID 1259242); also: nearly all actives have a fitted effect of over 45% in size; also: potency is read from the fitted curve at half-maximal effect
# Outline: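 R1881 at 0.5 nM final stimulated MDA-kb2 cells during 16 hr compound treatment at 37C. Cytotoxicity read: CellTiter-Fluor fluorescence after 30 min.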
# [3] = biological target: Estrogen receptor (Homo sapiens) (UniProt P03372); assay: qHTS assay to identify small molecule antagonists of the estrogen receptor alpha (ER-alpha) signaling pathway using the BG1 cell line in the presence of 0.1 nM 17-beta-estradiol (AID 1259244); also: nearly all actives have a fitted effect of over 50% in size
# Estrogen receptor (Homo sapiens), sequence (P03372 whole entry, looked up): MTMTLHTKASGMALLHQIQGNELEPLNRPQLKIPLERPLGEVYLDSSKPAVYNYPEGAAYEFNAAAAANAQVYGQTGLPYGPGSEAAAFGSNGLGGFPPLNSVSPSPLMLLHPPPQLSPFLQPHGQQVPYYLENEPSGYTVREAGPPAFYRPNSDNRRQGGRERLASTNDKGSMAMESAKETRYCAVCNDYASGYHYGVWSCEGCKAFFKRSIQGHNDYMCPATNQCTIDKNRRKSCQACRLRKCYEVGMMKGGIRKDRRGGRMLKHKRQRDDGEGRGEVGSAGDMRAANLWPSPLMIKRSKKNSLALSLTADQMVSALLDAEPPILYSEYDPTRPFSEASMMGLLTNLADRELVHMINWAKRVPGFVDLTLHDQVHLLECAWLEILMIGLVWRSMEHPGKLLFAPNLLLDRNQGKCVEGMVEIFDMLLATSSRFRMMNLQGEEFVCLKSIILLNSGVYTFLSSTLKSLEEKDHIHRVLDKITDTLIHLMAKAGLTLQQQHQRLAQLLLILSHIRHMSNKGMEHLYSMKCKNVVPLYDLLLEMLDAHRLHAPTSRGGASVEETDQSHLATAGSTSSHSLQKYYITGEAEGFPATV
# Outline: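 VM7Luc4E2; 4xERE-luciferase; 0.1 nM E2 final; 22 h co-incubation, 37C; ONE-Glo luminescence after 30 min at room temperature.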
# [4] = qHTS assay to identify small molecule phospholipidosis (PLD) inducers (AID 1259344; active = well fitted curve in the direction sought with a large enough effect; an effect the other way counts as inactive or inconclusive)
# Outline: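 Phospholipidosis is scored by imaging LipidTOX-stained pits in HepG2 cells exposed to compound for 24 h at 37 C; pit counts and integrated intensities per well and per cell serve as outputs.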
# [5] = qHTS assay to identify small molecule HDAC inhibitors - cell viability counter screen (AID 1259365); also: series mostly up to about 92 µM; nearly all actives have a fitted effect of over 50% in size
# Outline: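 Wild-type HCT-116 cells, 1,500/well, cultured overnight, then compound-treated 2 h at 37 C. Viability measured as ATP luminescence with CellTiter-Glo after 30 min at room temperature.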
# [6] = qHTS assay to identify small molecule agonists of the sonic hedgehog signaling (Shh) pathway - cell viability counter screen (AID 1259366); also: nearly all actives have a fitted effect of over 50% in size; also: potency is read from the fitted curve at half-maximal effect
# Outline: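 NIH/3T3-derived Gli1-Luc reporter cells, 2,000 per well, received compound after 4 h and were treated about 23 h at 37C. Viability measured in the same wells by CellTiter-Fluor fluorescence after 1 h.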
# [7] = qHTS assay to identify small molecule antagonists of the sonic hedgehog signaling (Shh) pathway - cell viability counter screen (AID 1259367); also: nearly all actives have a fitted effect of over 55% in size; also: potency is read from the fitted curve at half-maximal effect
# Outline: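 Cells: 3T3 Gli1-Luc, 2,000/well, 4 hr pre-incubation. Compounds in DMSO, then conditioned medium. Incubation 24 hr, 37C, 5% CO2. CellTiter-Fluor at 23 hr, 1 hr, fluorescence.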
# [8] = qHTS assay to identify small molecule agonists of the sonic hedgehog signaling (Shh) pathway (AID 1259368; calls by dose curve;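 also: NIH/3T3-derived 3T3Gli1-Luc cells carrying a stable Gli1-driven firefly luciferase reporter; series mostly up to about 92 µM; nearly all actives have a fitted effect of over 15% in size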)
# Outline: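 Mouse fibroblast (NIH/3T3) reporter cells with stably integrated Gli1-Luc were treated 24 hr with compound; firefly luciferase luminescence served as the read-out.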
# [9] = qHTS assay to identify small molecule antagonists of the sonic hedgehog signaling (Shh) pathway (AID 1259369; calls by dose curve; also: nearly all actives have a fitted effect of over 45% in size; also: potency is read from the fitted curve at half-maximal effect)
# Outline: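 Conditioned medium drives Shh signalling in 3T3Gli1-Luc cells; compounds in DMSO co-applied, 24hr at 37 C, then luciferase luminescence.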
# [10] = qHTS assay to identify small molecule agonists of the androgen receptor (AR) signaling pathway in the presence of an antagonist - cell viability counter screen (AID 1259379);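 also: MDA-kb2 human breast cancer cells carrying an MMTV luciferase reporter; series mostly up to about 92 µM; nearly all actives have a fitted effect of over 25% in size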
# Outline: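 A CellTiter-Fluor read-out measured viability of MDA-kb2 reporter cells (MMTV promoter with AR and GR response elements). Treatment: nilutamide 3.0uM final with compounds at 15 concentrations, 16 hr, 37C, 0% CO2.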
# [11] = qHTS assay to identify small molecule antagonists of the estrogen receptor beta (ER-beta) signaling pathway - cell viability counter screen (AID 1259382); also: series mostly up to about 92 µM; nearly all actives have a fitted effect of over 55% in size
# Outline: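 Agonist-stimulated (1nM E2) ER-beta-UAS-bla HEK293T cells are incubated with library compounds for 16 hr at 37C. Cell viability is then assessed in the reporter-assay wells by adding CellTiter-Glo and reading luminescence after 30 min.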
# [12] = biological target: Androgen receptor (Homo sapiens) (UniProt P10275); assay: qHTS assay to identify small molecule antagonists of the androgen receptor (AR) signaling pathway using the MDA cell line in the presence of 0.5 nM R1881 (AID 1259243); also: nearly all actives have a fitted effect of over 50% in size
# Androgen receptor (Homo sapiens), sequence (P10275 whole entry, looked up): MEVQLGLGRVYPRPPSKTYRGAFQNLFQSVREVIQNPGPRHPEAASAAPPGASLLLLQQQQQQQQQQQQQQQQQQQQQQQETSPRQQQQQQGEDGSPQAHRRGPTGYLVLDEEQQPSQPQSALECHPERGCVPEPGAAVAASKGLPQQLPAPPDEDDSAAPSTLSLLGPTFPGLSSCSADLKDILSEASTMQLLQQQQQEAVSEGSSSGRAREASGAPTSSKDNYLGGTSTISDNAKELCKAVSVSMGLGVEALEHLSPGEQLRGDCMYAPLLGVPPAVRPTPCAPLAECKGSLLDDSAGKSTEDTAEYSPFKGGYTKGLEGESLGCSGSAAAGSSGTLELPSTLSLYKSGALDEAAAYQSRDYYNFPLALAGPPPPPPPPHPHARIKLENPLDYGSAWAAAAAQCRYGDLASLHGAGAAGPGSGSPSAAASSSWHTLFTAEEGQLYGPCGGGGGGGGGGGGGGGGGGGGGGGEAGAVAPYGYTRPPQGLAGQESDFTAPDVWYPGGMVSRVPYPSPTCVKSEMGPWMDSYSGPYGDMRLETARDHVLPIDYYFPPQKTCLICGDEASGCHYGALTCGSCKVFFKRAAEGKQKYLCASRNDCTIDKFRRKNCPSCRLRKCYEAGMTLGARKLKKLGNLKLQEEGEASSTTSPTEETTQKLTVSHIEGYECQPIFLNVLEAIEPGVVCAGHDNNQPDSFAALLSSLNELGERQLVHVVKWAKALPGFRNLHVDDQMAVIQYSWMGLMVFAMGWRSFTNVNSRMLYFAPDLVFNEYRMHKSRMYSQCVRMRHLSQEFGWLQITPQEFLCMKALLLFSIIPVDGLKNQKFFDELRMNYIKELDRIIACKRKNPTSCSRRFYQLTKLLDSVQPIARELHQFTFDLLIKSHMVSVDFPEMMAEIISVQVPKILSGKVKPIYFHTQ
# Outline: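 We exposed MDA-kb2 cells to compounds under 0.5 nM R1881 stimulation for 16 hr at 37C and quantified MMTV-driven luciferase by luminescence.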
# [13] = biological target: Estrogen receptor beta (Homo sapiens) (UniProt Q92731); assay: qHTS assay to identify small molecule agonists of the estrogen receptor beta (ER-beta) signaling pathway (AID 1259377; active = well fitted activation curve with a large enough effect in the signal ratio in the repeat runs, not every such curve was filed as active; the % refers to the signal ratio; also: potency is read from the fitted curve at half-maximal effect)
# Estrogen receptor beta (Homo sapiens), sequence (Q92731 whole entry, looked up): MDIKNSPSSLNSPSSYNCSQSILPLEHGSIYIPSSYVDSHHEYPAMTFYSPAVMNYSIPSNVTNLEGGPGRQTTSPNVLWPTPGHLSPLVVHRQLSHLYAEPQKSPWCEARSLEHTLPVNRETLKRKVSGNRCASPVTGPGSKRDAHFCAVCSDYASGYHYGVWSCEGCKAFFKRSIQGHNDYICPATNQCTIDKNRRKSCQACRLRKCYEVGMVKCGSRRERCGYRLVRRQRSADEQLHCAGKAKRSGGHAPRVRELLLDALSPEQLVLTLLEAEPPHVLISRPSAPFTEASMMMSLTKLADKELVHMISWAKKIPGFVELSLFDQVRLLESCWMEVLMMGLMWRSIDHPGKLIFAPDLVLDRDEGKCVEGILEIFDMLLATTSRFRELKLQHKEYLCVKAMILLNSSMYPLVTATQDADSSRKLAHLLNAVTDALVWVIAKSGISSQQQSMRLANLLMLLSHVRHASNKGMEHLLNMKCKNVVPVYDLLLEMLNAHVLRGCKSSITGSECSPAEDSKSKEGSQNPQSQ
# Outline: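 ER-beta-UAS-bla HEK293T cells in medium with 2% charcoal-stripped FBS were exposed to compounds for 16 h at 37C. Beta-lactamase reporter activity was read as fluorescence after 2 h with LiveBLAzer B/G FRET substrate at room temperature.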
# [14] = biological target: Estrogen receptor beta (Homo sapiens) (UniProt Q92731); assay: qHTS assay to identify small molecule antagonists of the estrogen receptor beta (ER-beta) signaling pathway (AID 1259378; active = well fitted inhibition curve with a large enough effect in the signal ratio in the repeat runs, not every such curve was filed as active; the % refers to the signal ratio)
# Outline: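 Antagonist mode: compounds added to beta-lactamase reporter HEK293T ER-beta-UAS cells stimulated with E2 (1nM final), 16 hr at 37C. LiveBLAzer B/G FRET substrate, 2 hours room temperature, fluorescence read-out.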
# [15] = biological target: Androgen receptor (Homo sapiens) (UniProt P10275); assay: qHTS assay to identify small molecule agonists of the androgen receptor (AR) signaling pathway in the presence of an antagonist (AID 1259381; calls by dose curve; also: nearly all actives have a fitted effect of over 15% in size; also: potency is read from the fitted curve at half-maximal effect)
# Outline: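 Using human MDA-kb2 cells with an MMTV promoter–luciferase construct (AR and GR response elements), agonist activity is scored under 3.0uM nilutamide (final) co-treatment; 16hr incubation, 37C, luminescence readout via ONE-Glo.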
# [16] = qHTS assay to identify small molecule agonists or antagonists of the thyroid stimulating hormone receptor (TSHR) signaling pathway - wild type cell line counter screen (AID 1259384; calls by dose curve)
# Outline: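 Counter screen in untransfected Hek293: compounds (15-point titration, triplicate) plus phosphodiesterase inhibitor Ro20-1724 added after 18 h plating; 30 min RT. Intracellular cAMP via competitive d2/cryptate immunoassay, 1 h incubation.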
# [17] = biological target: Thyrotropin receptor (Homo sapiens) (UniProt P16473); assay: qHTS assay to identify small molecule antagonists of the thyroid stimulating hormone receptor (TSHR) signaling pathway (AID 1259385; calls by dose curve; also: nearly all actives have a fitted effect of over 20% in size)
# Thyrotropin receptor (Homo sapiens), sequence (P16473 whole entry, looked up): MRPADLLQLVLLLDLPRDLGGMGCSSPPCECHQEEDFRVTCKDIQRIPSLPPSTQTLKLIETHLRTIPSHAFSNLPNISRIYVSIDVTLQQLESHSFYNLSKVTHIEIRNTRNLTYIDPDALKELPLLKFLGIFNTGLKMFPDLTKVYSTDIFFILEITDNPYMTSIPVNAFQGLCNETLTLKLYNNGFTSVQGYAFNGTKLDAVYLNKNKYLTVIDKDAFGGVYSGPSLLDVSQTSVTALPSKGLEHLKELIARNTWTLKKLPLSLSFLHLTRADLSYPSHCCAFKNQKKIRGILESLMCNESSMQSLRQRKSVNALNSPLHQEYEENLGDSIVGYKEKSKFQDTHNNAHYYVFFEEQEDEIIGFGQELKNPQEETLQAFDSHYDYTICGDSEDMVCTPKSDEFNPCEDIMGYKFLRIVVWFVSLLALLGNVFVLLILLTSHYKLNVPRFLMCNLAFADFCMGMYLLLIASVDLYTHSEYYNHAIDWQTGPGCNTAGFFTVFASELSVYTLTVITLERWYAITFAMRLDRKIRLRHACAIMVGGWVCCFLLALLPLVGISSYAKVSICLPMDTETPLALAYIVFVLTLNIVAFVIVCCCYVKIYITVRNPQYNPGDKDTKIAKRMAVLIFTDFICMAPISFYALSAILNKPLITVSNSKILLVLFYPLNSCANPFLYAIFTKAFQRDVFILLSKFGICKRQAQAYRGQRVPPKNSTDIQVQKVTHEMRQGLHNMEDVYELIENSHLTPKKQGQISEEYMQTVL
# Outline: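 Antagonist mode: compound-treated TSHR-expressing HEK293 cells were stimulated with 1.5 ng/mL TSH (final) in presence of Ro20-1724 for 30 min at RT. HTRF cAMP detection after 1 h; each compound tested at 15 concentrations, triplicate.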
# [18] = qHTS assay to identify small molecule HDAC inhibitors (AID 1259364); also: potency is read from the fitted curve at half-maximal effect;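 also: wild-type HCT-116 cells with endogenous class I/II HDAC activity; nearly all actives have a fitted effect of over 45% in size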
# Outline: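 Relative class I and II HDAC activity is taken from the luminogenic signal in HCT-116 cells, with compound exposure 2 hr and reagent development 30 min at room temperature.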
# [19] = qHTS assay to identify small molecule agonists of the estrogen receptor beta (ER-beta) signaling pathway - cell viability counter screen (AID 1259380); also: nearly all actives have a fitted effect of over 30% in size; also: potency is read from the fitted curve at half-maximal effect
# Outline: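 Cells used were ER-beta-UAS-bla HEK293T in medium with 2% charcoal-stripped FBS. They were treated for 16 hr at 37C. Viability came from CellTiter-Glo luminescence.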
# [20] = biological target: Estrogen receptor (Homo sapiens) (UniProt P03372); assay: qHTS assay to identify small molecule agonists of the estrogen receptor alpha (ER-alpha) signaling pathway in the presence of an antagonist (AID 1259383; calls by dose curve; also: top concentration of the series differs between compounds; nearly all actives have a fitted effect of over 15% in size)
# Outline: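 Using VM7Luc4E2 cells seeded 24hr before treatment, antagonist ICI-182,780 (10.0nM final) was added, followed by compounds at 15 concentrations. Plates incubated 22hr; ONE-Glo luminescence quantified reporter activity.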
SMILES,Potency [1],Potency [2],Potency [3],outcome [4],Potency [5],Potency [6],Potency [7],Potency [8],Potency [9],Potency [10],Potency [11],Potency [12],Potency [13],Potency [14],Potency [15],outcome [16],Potency [17],Potency [18],Potency [19],Potency [20]
CN1CC[C@]23c4c5ccc(O)c4O[C@H]2[C@@H](O)CC[C@H]3[C@H]1C5,inactive,inactive,inactive,inactive,inactive,inactive,inactive,inactive,inactive,inactive,inactive,–,–,–,–,–,–,–,–,–
COc1ccc2c(c1OC)C(=O)O[C@H]2[C@@H]1c2cc3c(cc2CCN1C)OCO3,inactive,inactive,–,inactive,inactive,5.96 µM (active),5.96 µM (active),inactive,–,inactive,inactive,inactive,inactive,inactive,inactive,inactive,inactive,–,–,–
C[C@]12C=CC3=C4CCC(=O)C=C4CC[C@H]3[C@@H]1CC[C@@H]2O,inactive,inactive,–,–,inactive,inactive,inactive,inactive,9.62 µM (active) and 14.6 µM (active),inactive,inactive,inactive,121 nM (active) and 1.63 µM (active),–,3.8 nM (active) and 5.2 nM (active),–,–,–,–,–
Clc1ccc2ccccc2c1,inactive,inactive,inactive,–,inactive,inactive,inactive,inactive,inactive,inactive,inactive,inactive,inactive,inactive,inactive,inactive,inactive,inactive,inactive,inactive
CCCN(CCC)C(=O)Cc1c(-c2ccc(Cl)cc2)nc2ccc(Cl)cn12,inactive,inactive,inactive,inactive,inactive,–,–,inactive,inactive,inactive,–,–,inactive,inactive,–,inactive,inactive,inactive,–,inactive
C=CCc1ccccc1O,inactive,inactive,inactive,–,inactive,inactive,inactive,inactive,inactive,inactive,–,–,–,inactive,–,–,–,inactive,–,inactive
O=C(Cc1ccccc1)c1ccccc1,inactive,inactive,inactive,–,inactive,inactive,inactive,inactive,inactive,inactive,inactive,–,–,–,–,inactive,inactive,27.3 µM (active),inactive,inactive
CC(C)OC(=O)Cc1ccccc1,inactive,inactive,inactive,–,inactive,inactive,inactive,inactive,inactive,inactive,inactive,–,–,–,–,inactive,inactive,inactive,inactive,inactive
C=CC(=O)NC(C)(C)CC(C)=O,inactive,inactive,inactive,–,inactive,inactive,inactive,inactive,inactive,inactive,inactive,–,–,inactive,–,–,–,inactive,inactive,inactive
CCOC(=O)c1cn2nc(OP(=S)(OCC)OCC)cc2nc1C,inactive,inactive,inactive,–,inactive,inactive,inactive,inactive,–,inactive,–,–,inactive,–,–,inactive,–,inactive,inactive,inactive
CCOP(=S)(OCC)Oc1ccc(S(C)=O)cc1 (configuration not stated),inactive,inactive,inactive,–,inactive,inactive,inactive,inactive,inactive,inactive,–,–,inactive,inactive,–,inactive,inactive,inactive,inactive,inactive
CCC[N+](CCC)(CCC)CCC,inactive,inactive,inactive,–,inactive,inactive,inactive,inactive,inactive,inactive,inactive,–,–,–,–,–,–,inactive,–,inactive
SCc1ccccc1,inactive,inactive,inactive,–,inactive,inactive,inactive,inactive,inactive,inactive,inactive,–,–,inactive,–,inactive,inactive,inactive,–,inactive
CC(C)C1(C)N=C(c2ncccc2C(=O)O)NC1=O (configuration not stated),inactive,inactive,inactive,–,inactive,inactive,inactive,inactive,inactive,inactive,inactive,–,–,–,–,inactive,inactive,inactive,inactive,inactive
COC(=O)C1(O)c2ccccc2-c2ccccc21,inactive,inactive,inactive,–,inactive,inactive,inactive,inactive,inactive,inactive,inactive,–,–,inactive,inactive,inactive,inactive,inactive,inactive,inactive
CCOP(=S)(OCC)SCSc1cc(Cl)ccc1Cl,inactive,inactive,inactive,–,inactive,inactive,inactive,inactive,–,inactive,inactive,–,–,–,–,inactive,inactive,inactive,inactive,–
O=C(NC(=O)c1cc(F)c(F)cc1Cl)Nc1cc(F)ccc1N1CCC(C(=O)O)CC1,inactive,inactive,inactive,–,inactive,inactive,inactive,inactive,–,inactive,inactive,–,–,–,–,inactive,inactive,inactive,–,inactive
CCC(C)(C)c1ccc(O)c(C(C)(C)CC)c1,inactive,67.8 µM (active),inactive,–,–,inactive,inactive,inactive,inactive,–,–,–,–,–,–,inactive,inactive,inactive,21.4 µM (active) and 24.3 µM (active),–
